Experimental data reported in PubChem BioAssay (Tox21).
“And” between values parts separate entries of the source, which are not always exact repeats. Identical values can stand only once. Results filed as inconclusive are left out. Where a call stands in place of a potency, no number is given. More than one record can exist for a structure, and the calls need not agree. The source made the active and inactive calls. Unless noted, the call rests on the fitted dose curve; in most records, active means well fitted curve in the direction sought with a large enough effect in the repeat runs; inconclusive means weak or mixed curves; inactive means no such curve, though single readings can be large; an effect the other way counts as inactive or inconclusive.

Legend:
[1] = qHTS assay to identify small molecule agonists of the estrogen receptor alpha (ER-alpha) signaling pathway in the presence of an antagonist - cell viability counter screen (AID 1259386);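 further: series mostly up to about 92 µM; cells exposed to compounds for 22 h at 37 °C before the viability read; nearly all actives have a fitted effect of over 30% in size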
Method in brief: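 Using estrogen-depleted VM7Luc4E2 cells, the 15-concentration compound series was applied together with 10.0nM ICI-182,780 and incubated 22hr at 37C/5% CO2. Cell viability was then scored by CellTiter-Fluor.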

[2] = molecular target: Progesterone receptor (Homo sapiens) (UniProt P06401); assay: qHTS assay to identify small molecule agonists of the progesterone receptor (PR) signaling pathway (AID 1346784; calls by dose curve; further: nearly all actives have a fitted effect of over 30% in size; further: potency means the concentration at half of the fitted maximal effect)
Progesterone receptor (Homo sapiens), sequence (P06401 whole entry, looked up): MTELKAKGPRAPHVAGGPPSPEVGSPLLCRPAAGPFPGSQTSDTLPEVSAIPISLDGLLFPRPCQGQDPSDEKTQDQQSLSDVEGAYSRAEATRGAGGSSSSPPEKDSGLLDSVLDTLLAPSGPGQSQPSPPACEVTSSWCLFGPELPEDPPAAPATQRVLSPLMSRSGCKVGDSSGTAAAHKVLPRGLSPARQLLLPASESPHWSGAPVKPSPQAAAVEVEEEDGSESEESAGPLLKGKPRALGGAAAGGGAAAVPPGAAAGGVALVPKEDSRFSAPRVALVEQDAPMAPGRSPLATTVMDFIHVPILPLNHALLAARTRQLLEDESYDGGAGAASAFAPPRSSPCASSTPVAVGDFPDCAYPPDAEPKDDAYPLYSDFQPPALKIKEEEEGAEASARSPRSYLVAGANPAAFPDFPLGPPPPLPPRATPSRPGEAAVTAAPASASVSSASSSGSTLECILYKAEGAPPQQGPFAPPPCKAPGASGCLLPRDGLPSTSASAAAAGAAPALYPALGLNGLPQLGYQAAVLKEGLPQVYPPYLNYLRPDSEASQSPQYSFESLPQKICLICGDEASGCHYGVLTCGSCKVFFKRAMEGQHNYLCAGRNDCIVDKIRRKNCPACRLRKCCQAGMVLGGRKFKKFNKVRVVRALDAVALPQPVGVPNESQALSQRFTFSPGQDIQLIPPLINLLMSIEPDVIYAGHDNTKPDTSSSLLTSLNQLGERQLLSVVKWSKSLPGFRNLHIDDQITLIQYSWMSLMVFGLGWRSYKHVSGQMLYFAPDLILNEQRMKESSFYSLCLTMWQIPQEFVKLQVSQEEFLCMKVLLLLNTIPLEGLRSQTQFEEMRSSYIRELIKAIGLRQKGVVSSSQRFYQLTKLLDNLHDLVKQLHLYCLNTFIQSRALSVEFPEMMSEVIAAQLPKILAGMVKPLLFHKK
Method in brief: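 Seed PR-UAS-bla HEK 293T cells (2% charcoal-stripped FBS), incubate 6 hr at 37C; add compounds in DMSO, 16 hr at 37C; add LiveBLAzer B/G substrate, 2 hr RT; read fluorescence intensity.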

[3] = molecular target: Progesterone receptor (Homo sapiens) (UniProt P06401); assay: qHTS assay to identify small molecule antagonists of the progesterone receptor (PR) signaling pathway (AID 1346795; active means well fitted inhibition curve with a large enough effect in the signal ratio in the repeat runs, not every such curve was filed as active; the % refers to the signal ratio)
Method in brief: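 Screening used a GripTite HEK293T line with PR-responsive UAS-beta-lactamase. Cells were challenged with compound in the presence of 1 nM R5020 final for 16 hr at 37C; B/G FRET substrate, 2 hr room temperature, fluorescence.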

[4] = qHTS assay to identify small molecule antagonists of the progesterone receptor (PR) signaling pathway - cell viability counter screen (AID 1346798); further: series mostly up to about 92 µM; nearly all actives have a fitted effect of over 50% in size
Method in brief: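 Measures cytotoxicity in parallel with the PR antagonist reporter read: HEK293T PR-UAS-bla cells get compound and R5020 for 16 hr, and remaining viable cells are quantified by CellTiter-Glo luminescence.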

[5] = qHTS assay to identify small molecule agonists of the progesterone receptor (PR) signaling pathway - cell viability counter screen (AID 1346799; calls by dose curve; further: nearly all actives have a fitted effect of over 45% in size)
Method in brief: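 Using the same plates as the PR reporter screen, HEK293T PR-UAS-bla cells received compounds for 16 hr at 37C and were then lysed with CellTiter-Glo; luminescence was read 30 min later at room temperature.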

[6] = qHTS assay to identify small molecule antagonists of the TGF-beta/Smad signaling pathway - cell viability counter screen (AID 1346824); further: nearly all actives have a fitted effect of over 50% in size
Method in brief: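 SBE-bla HEK 293T cells, incubated overnight, then compound plus 0.25 ng/mL TGF-beta1 (stock added) for 5 hr at 37 C. Viability was read in the same wells by CellTiter-Glo luminescence after 30 min at room temperature.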

[7] = qHTS assay to identify small molecule agonists of the TGF-beta/Smad signaling pathway - cell viability counter screen (AID 1346829); further: top concentration of the series differs between compounds; nearly all actives have a fitted effect of over 45% in size
Method in brief: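 After overnight seating at 37 C and 5% CO2, reporter cells got compounds for 5 hr and FRET substrate for 2 hr; cell viability then came from CellTiter-Glo luminescence.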

[8] = qHTS assay to identify small molecule agonists of the TGF-beta/Smad signaling pathway (AID 1346859; active means well fitted activation curve with a large enough effect in the signal ratio in the repeat runs, not every such curve was filed as active; the % refers to the signal ratio; further: series mostly up to about 77 µM)
Method in brief: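 Beta-lactamase reporter activity downstream of Smad binding elements was measured in stably transfected HEK 293T cells; compounds were incubated for 5 hr, substrate for 2 hr at room temperature.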

[9] = molecular target: Thyrotropin-releasing hormone receptor (Homo sapiens) (UniProt P34981); assay: qHTS assay to identify small molecule antagonists of the thyrotropin-releasing hormone receptor (TRHR) signaling pathway (AID 1346877; active means well fitted inhibition curve with a large enough effect in the repeat runs, not every such curve was filed as active; further: series mostly up to about 51 µM)
Thyrotropin-releasing hormone receptor (Homo sapiens), sequence (P34981 whole entry, looked up): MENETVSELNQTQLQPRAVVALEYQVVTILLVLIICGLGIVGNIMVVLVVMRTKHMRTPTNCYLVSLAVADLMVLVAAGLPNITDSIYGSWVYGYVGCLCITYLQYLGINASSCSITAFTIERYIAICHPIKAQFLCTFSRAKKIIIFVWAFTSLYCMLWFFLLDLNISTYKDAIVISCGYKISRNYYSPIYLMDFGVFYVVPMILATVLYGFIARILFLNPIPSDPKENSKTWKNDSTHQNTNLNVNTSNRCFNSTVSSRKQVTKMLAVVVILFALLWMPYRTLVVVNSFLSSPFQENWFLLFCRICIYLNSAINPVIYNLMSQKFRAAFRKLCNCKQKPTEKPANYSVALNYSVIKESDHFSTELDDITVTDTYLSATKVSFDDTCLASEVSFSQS
Method in brief: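 Calcium signal in dye-loaded TRHR/HEK293 cells; compounds added 5 min before TRH (1 nM final); fluorescence monitored 3 min at 1 s steps.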

[10] = molecular target: Thyrotropin-releasing hormone receptor (Homo sapiens) (UniProt P34981); assay: qHTS assay to identify small molecule agonists of the thyrotropin-releasing hormone receptor (TRHR) signaling pathway (AID 1346891; calls by dose curve;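 further: HEK293 cells expressing TRHR with calcium dye readout; series mostly up to about 58 µM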)
Method in brief: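 Overnight-plated (18 h, 37 °C, 5% CO2) TRHR-Hek293 cells; 2 h calcium dye at 37 °C; compound in DMSO; 3-min kinetic fluorescence read.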

[11] = Human pregnane X receptor (PXR) small molecule agonists, qHTS cell viability counter screen (AID 1346977); further: nearly all actives have a fitted effect of over 50% in size
Method in brief: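 After a 5hr pre-incubation, PXR-Luc HepG2 cells received compounds plus positive control in DMSO and were kept 24hr at 37C. Cell viability was quantified by fluorescence from CellTiter-Fluor added for the final hour.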

[12] = Caspase-3/7 induction in HepG2 cells by small molecules, qHTS assay (AID 1346978); further: nearly all actives have a fitted effect of over 15% in size
Method in brief: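 Wild-type HepG2 cells, 2,000/well, settled 5 hr at 37 C and 5% CO2, then compound-treated for 17 hr; caspase-3/7 activity read by luminescent Caspase-Glo 3/7 after 30 min at room temperature.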

[13] = Caspase-3/7 induction in CHO-K1 cells by small molecules, qHTS cell viability counter screen (AID 1346979); further: nearly all actives have a fitted effect of over 35% in size
Method in brief: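 Multiplexed with Caspase-Glo 3/7 in CHO-K1 cells, this counter screen added CellTiter-Fluor after 16hr of compound exposure and recorded fluorescence 1hr later.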

[14] = Caspase-3/7 induction in CHO-K1 cells by small molecules, qHTS assay (AID 1346980); further: nearly all actives have a fitted effect of over 15% in size
Method in brief: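 Wild-type CHO-K1 cells exposed to compounds for 17hr at 37 C, 5% CO2. Caspase-3/7 activity then measured by Caspase-Glo 3/7 luminescence after 30min at room temperature.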

[15] = Caspase-3/7 induction in HepG2 cells by small molecules, qHTS cell viability counter screen (AID 1346981); further: series mostly up to about 92 µM; nearly all actives have a fitted effect of over 30% in size
Method in brief: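 After a 5-hr attachment period at 37 C and 5% CO2, wild-type HepG2 cells received compounds in DMSO. Sixteen hours later CellTiter-Fluor was dispensed and the fluorescent signal quantified after a further hour.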

[16] = molecular target: Nuclear receptor subfamily 1 group I member 2 (Homo sapiens) (UniProt O75469); assay: Human pregnane X receptor (PXR) small molecule agonists, qHTS assay (AID 1346982); further: nearly all actives have a fitted effect of over 35% in size; further: potency means the concentration at half of the fitted maximal effect
Nuclear receptor subfamily 1 group I member 2 (Homo sapiens), sequence (O75469 whole entry, looked up): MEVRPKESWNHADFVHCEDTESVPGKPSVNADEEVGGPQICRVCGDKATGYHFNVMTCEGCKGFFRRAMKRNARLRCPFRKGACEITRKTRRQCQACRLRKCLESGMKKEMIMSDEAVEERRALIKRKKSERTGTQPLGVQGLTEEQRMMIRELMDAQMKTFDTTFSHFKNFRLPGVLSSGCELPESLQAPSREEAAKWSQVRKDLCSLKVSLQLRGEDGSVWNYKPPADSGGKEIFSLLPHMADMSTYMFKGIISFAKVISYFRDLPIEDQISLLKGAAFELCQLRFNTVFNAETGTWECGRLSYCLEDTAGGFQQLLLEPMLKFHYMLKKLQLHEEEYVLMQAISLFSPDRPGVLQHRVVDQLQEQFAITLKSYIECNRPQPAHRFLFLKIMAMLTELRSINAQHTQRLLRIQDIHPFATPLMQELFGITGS
Method in brief: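 Tox21 qHTS; PXR-Luc HepG2; compounds pinned from DMSO; 24 hr, 37 C; ONE-Glo luciferase detection, 30 min room temperature.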

[17] = molecular target: Nuclear receptor subfamily 1 group I member 2 (Rattus norvegicus) (UniProt Q9R1A7); assay: Rat pregnane X receptor (rPXR) activation by small molecules, qHTS assay (AID 1346983); conditions: rPXR luciferase reporter cells, One-Glo luminescence, 24 h; stronger effect = higher value; further: nearly all actives have a fitted effect of over 20% in size
Nuclear receptor subfamily 1 group I member 2 (Rattus norvegicus), sequence (Q9R1A7 whole entry, looked up): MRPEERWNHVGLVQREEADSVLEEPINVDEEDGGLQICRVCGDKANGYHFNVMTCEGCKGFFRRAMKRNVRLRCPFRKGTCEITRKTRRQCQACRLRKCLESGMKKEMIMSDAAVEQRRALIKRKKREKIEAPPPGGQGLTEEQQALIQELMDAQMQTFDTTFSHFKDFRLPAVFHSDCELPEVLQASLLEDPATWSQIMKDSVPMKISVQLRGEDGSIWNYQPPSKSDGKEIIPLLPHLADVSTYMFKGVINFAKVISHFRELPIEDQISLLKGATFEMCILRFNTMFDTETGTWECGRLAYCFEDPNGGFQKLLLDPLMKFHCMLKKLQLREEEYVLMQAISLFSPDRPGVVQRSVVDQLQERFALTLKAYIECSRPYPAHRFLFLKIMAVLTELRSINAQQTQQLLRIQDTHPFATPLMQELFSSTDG
Method in brief: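 Cell-based rPXR activation assay: rPXR cells, 2,000 per well, rested 5hr at 37 C, then exposed to compounds in DMSO for 24 hr at 37 C. Luciferase activity read by One-Glo luminescence after 30 min at room temperature.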

[18] = molecular target: Nuclear receptor subfamily 1 group I member 2 (Homo sapiens) (UniProt O75469); assay: CYP3A4 induction through human pregnane X receptor (PXR) by small molecules, qHTS assay (AID 1346984); further: nearly all actives have a fitted effect of over 40% in size
Method in brief: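 Cells (DPX-2; HepG2 with PXR element plus CYP3A4-promoter luciferase) settled 5hr, then were treated 24hr at 37C. A 3hr, 3uM-final Luciferin-IPA step preceded luminescence measurement with One-Glo.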

[19] = molecular target: Nuclear receptor subfamily 1 group I member 2 (Homo sapiens) (UniProt O75469); assay: Human pregnane X receptor (PXR) activation by small molecules, qHTS assay (AID 1346985); further: nearly all actives have a fitted effect of over 40% in size
Method in brief: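 DPX-2 cells (HepG2 co-transfected with a PXR response element and a CYP3A4-promoter luciferase construct) were seeded at 2,000 per well, rested 5 hr at 37C, then exposed to DMSO-dissolved compounds for 24 hr. Activation was read as luciferase luminescence.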

[20] = molecular target: Acetylcholinesterase (Homo sapiens) (UniProt P22303); assay: Acetylcholinesterase (AChE) small molecule antagonists: colormetric cell-based qHTS assay (AID 1347395; calls by dose curve; further: nearly all actives have a fitted effect of over 30% in size)
Acetylcholinesterase (Homo sapiens), sequence (P22303 whole entry, looked up): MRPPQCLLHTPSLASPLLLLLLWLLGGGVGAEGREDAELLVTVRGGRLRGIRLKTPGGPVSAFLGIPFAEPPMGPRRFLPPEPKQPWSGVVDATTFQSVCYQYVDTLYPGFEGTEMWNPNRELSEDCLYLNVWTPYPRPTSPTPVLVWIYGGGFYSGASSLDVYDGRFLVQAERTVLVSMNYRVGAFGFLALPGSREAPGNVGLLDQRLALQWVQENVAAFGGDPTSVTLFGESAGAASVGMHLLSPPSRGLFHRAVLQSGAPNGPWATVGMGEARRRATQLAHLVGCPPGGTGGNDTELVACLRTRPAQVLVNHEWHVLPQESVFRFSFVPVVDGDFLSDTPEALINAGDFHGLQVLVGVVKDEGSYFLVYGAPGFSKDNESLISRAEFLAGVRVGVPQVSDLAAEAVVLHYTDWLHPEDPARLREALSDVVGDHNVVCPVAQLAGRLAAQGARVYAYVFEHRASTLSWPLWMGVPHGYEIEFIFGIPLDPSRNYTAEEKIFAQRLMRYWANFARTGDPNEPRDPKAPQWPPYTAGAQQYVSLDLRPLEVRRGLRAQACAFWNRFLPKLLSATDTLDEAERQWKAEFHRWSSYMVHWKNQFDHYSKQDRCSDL
Method in brief: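 In this cell-based qHTS, attached SH-SY5Y cells were treated with test chemicals for 30 min, after which acetylthiocholine hydrolysis was followed by DTNB colour development over 90 min at 37 C.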

Compound | Potency [1] | Potency [2] | Potency [3] | Potency [4] | Potency [5] | Potency [6] | Potency [7] | Potency [8] | Potency [9] | Potency [10] | Potency [11] | Potency [12] | Potency [13] | Potency [14] | Potency [15] | Potency [16] | max activation [17] | outcome [18] | Potency [19] | Potency [20]
Nc1ccccc1 | inactive | inactive | inactive | inactive | inactive | inactive | inactive | inactive | inactive | inactive | inactive | inactive | inactive | inactive | inactive | inactive |  |  |  | 
O=C(O)c1ccccc1O | inactive | inactive | inactive | inactive | inactive | inactive | inactive | inactive |  |  | inactive | inactive | inactive | inactive | inactive |  |  |  |  | 
O=C(O)C(Cl)Cl | inactive | inactive | inactive | inactive | inactive | inactive | inactive | inactive | inactive | inactive | inactive | inactive | inactive | inactive | inactive | inactive | -1.74% (inactive) | inactive | inactive | inactive
COc1ccc(N)cc1 | inactive | inactive | inactive | inactive | inactive | inactive | inactive | inactive |  |  | inactive | inactive | inactive | inactive | inactive | 60.6 µM (active) |  |  |  | 
O=[N+]([O-])c1ccccc1O | inactive | inactive | inactive | inactive | inactive | inactive | inactive | inactive | inactive | inactive | inactive | inactive | inactive | inactive | inactive | inactive |  |  |  | inactive
CCCC[n+]1ccccc1C | inactive | inactive | inactive | inactive | inactive | inactive | inactive | inactive |  |  | inactive | inactive | inactive | inactive | inactive | inactive |  |  |  | 
C1CCC(NC2CCCCC2)CC1 | inactive | inactive | inactive | inactive | inactive | inactive | inactive | inactive | inactive | inactive | inactive | inactive | inactive | inactive | inactive | inactive | -0.555% (inactive) | inactive | inactive | inactive
COP(=O)(OC)OC=C(Cl)Cl | inactive | inactive | inactive | inactive | inactive | inactive | inactive | inactive | inactive | inactive | inactive | inactive | inactive | inactive | inactive | inactive | 0.647% (inactive) | inactive | inactive | 
CC(=O)O | inactive | inactive and 392 nM (active) | inactive | inactive | inactive | inactive | inactive | inactive |  |  | inactive | inactive | inactive | inactive | inactive |  |  |  |  | 
Cc1cc(Cl)ccc1N | inactive | inactive | inactive | inactive | inactive | inactive | inactive | inactive | inactive | inactive | inactive | inactive | inactive | inactive | inactive | inactive |  |  |  | 
O=c1nc(O)n(Cl)c(=O)n1Cl | inactive | inactive | inactive | inactive | inactive | inactive | inactive | inactive | inactive | inactive | inactive | inactive | inactive | inactive | inactive | inactive |  |  |  | inactive
CCCn1cc[n+](C)c1 | inactive | inactive | inactive | inactive | inactive | inactive | inactive | inactive | inactive | inactive | inactive | inactive | inactive | inactive | inactive | inactive |  |  |  | inactive
O=P1(N(CCCl)CCCl)NCCCO1 (stereo not given) | inactive | inactive | inactive | inactive | inactive | inactive | inactive | inactive | inactive | inactive | inactive | inactive | inactive | inactive | inactive | inactive |  |  |  | inactive
CNC | inactive | inactive | inactive | inactive | inactive | inactive | inactive | inactive | inactive | inactive | inactive | inactive | inactive | inactive | inactive | inactive |  |  |  | inactive
